Sampled rows, rich in hits. Any-hit rate of the full collection: about 6.5%.
Vaccinia mCherry = vaccinia inhibition (mCherry reporter). Vaccinia virus mCherry reporter infection, fluorescence. Potency, µM (highest dose often 36.5 µM), actives largely listed as inhibitors. 0.63% of 310,000 active. AID 720579; calls by dose curve; tested in A549 cells; note: nearly all actives have a fitted effect of over 35% in size
Lassa entry inh = inhibitors of Lassa virus binding or cell entry; Potency, µM (series often up to 37.9 µM), most hits filed as inhibitors; 1.2% of 300,000 active; Lassa virus pseudotype entry inhibition, cell reporter; calls by dose curve; tested in HEK293 cells; note: nearly all actives have a fitted effect of over 50% in size
HCMV antiviral = inhibitors of human cytomegalovirus; HFF cells, HCMV-luciferase reporter, 72 h; stronger effect = lower value; activity change, negative = inhibition, % at 57.5 µM; 4.5% of 410,000 active; AID 1259415; in the data active = activity change below about -60%; inconclusive = no clear call, values can overlap the other calls; inactive = above about -39%
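HFF cells seeded 16 h at 37C, treated with compounds, infected with luciferase-reporter HCMV at MOI 1 PFU/cell; luciferase read at 72 h post infection, normalized to buffer-only and Salinomycin controls.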
VACV Venus inh = inhibitors of vaccinia virus (Venus reporter) | 0.46% of 330,000 active | Potency, µM (doses to about 36.5 µM), hits mostly inhibitors | Vaccinia virus Venus reporter expression, fluorescence; calls by dose curve; tested in A549 cells; note: nearly all actives have a fitted effect of over 30% in size
Marburg entry inh = blocks Marburg virus binding to or entry into cells | Marburg virus pseudotyped entry inhibition, cell reporter | Potency, µM (series often up to 37.8 µM), usual class: inhibitors | 1.8% of 300,000 active; calls by dose curve; tested in HEK293 cells
FMDV antiviral = foot and mouth disease virus antiviral activity; Potency, µM (top dose mostly 57.9 µM), actives largely listed as inhibitors; 1.2% of 410,000 active; FMDV antiviral cell-based qHTS; AID 1159524; calls by dose curve; tested in HEK293T cells; note: read-out not given here; nearly all actives have a fitted effect of over 45% in size
Each line names hits and unclear results; the compound was inactive in the other large screens; ! = not confirmed by another sample.

CC(=O)Nc1ccc(S(=O)(=O)N(Cc2ccccc2)Cc2ccccc2)cc1	Lassa entry inh inconclusive, HCMV antiviral -61 (no result: Marburg entry inh)
CCOc1cccc(C=NNC(=O)C(=O)Nc2cccc(C(F)(F)F)c2)c1O	HCMV antiviral -62 (no result: Vaccinia mCherry, Lassa entry inh, VACV Venus inh, Marburg entry inh, FMDV antiviral)
Cc1cc(Cl)ccc1NS(=O)(=O)c1ccc2c(c1)CC(C)N2C(=O)C1CCC1 (stereo unspecified)	none (no result: Marburg entry inh)
C[C@@H](C[C@@H](O)[C@H](O)C(C)(C)O)[C@@H]1CC[C@]2(C)C3=CC[C@H]4C(C)(C)C(=O)CC[C@]4(C)[C@H]3CC[C@@]12C	Vaccinia mCherry inconclusive, VACV Venus inh 11µM, FMDV antiviral inconclusive
COc1ccc2cc3c(N)nn(C(=O)c4ccccc4Cl)c3nc2c1	Lassa entry inh inconclusive, HCMV antiviral -70.3, FMDV antiviral inconclusive
CC(=O)OC[C@H]1O[C@H](c2ccc(C(C)=O)cc2)C=C[C@@H]1OC(C)=O	none (no result: Vaccinia mCherry, Lassa entry inh, HCMV antiviral, VACV Venus inh, FMDV antiviral)
CCOC(=O)c1cnc2c(C)cc(C)cc2c1NCCCN1CCOCC1	HCMV antiviral -61.8 (no result: Vaccinia mCherry, Lassa entry inh, VACV Venus inh, Marburg entry inh)
O=C(Nc1ccc(NC(=O)C2CC2)cc1)c1cccs1	HCMV antiviral -77, Marburg entry inh inconclusive
CCOC(=O)C(CC)Sc1ccc2nnc(CCNS(=O)(=O)c3ccccc3)n2n1 (stereo unspecified)	HCMV antiviral -103
CN(C)c1ccc(C=C2C=Cc3ccccc32)cc1	Lassa entry inh 6.31µM
COC(=O)/C=C/[C@H]1CCCN1c1ccc(OC)cc1	none (no result: Vaccinia mCherry, Lassa entry inh, VACV Venus inh, Marburg entry inh, FMDV antiviral)
CCCN1CNc2c(c(=O)[nH]c(=S)n2CCc2ccc(OC)cc2OC)C1	none (no result: Lassa entry inh, HCMV antiviral, Marburg entry inh, FMDV antiviral)
OC(c1ccc(F)cc1)c1nc(-c2cccs2)cs1 (stereo unspecified)	none (no result: Lassa entry inh, Marburg entry inh)
Cc1ccccc1OCC(=O)Nc1cnn(CCCC(=O)O)c1	none
CC(=O)Nc1ccc(N/C(C)=C/C(=O)c2cccnc2)cc1	HCMV antiviral -61
CCOc1ccc(OCc2cccc(C(=O)Nc3ccc(CN4CCCCC4)cc3)c2)cc1	Vaccinia mCherry inconclusive, Lassa entry inh inconclusive, VACV Venus inh inconclusive, Marburg entry inh 6.51µM
NCCNC[C@@H]1COC2(CCCCCCCCCCC2)O1	Lassa entry inh inconclusive, Marburg entry inh inconclusive
Cc1cnc(-n2ncc(C(=O)N(C)CC3CCCN(C)C3)c2C2CC2)nc1-c1cccs1 (stereo unspecified)	none (no result: Lassa entry inh, HCMV antiviral, Marburg entry inh)
O=C(c1ccc(COc2ccc(Cl)cc2)o1)N1CCN(Cc2ccc3c(c2)OCO3)CC1	Lassa entry inh inconclusive (no result: FMDV antiviral)
Cc1cc(-c2ccc(C)c(S(=O)(=O)NCc3cccc(Br)c3)c2)on1	HCMV antiviral -63.2! (no result: Marburg entry inh)
Cc1ccc(CNC(=O)C2CC3Cn4c(nc5ccccc54)C3N2C)o1 (stereo unspecified)	none (no result: Lassa entry inh, Marburg entry inh)
COc1ccc(CNCC(=O)Nc2sccc2C#N)cc1	none
Cc1ccc(-n2nc3c(N4CCC(C(=O)NCCc5ccccc5)CC4)nnc(C)c3c2C)cc1	Vaccinia mCherry 10µM, VACV Venus inh 11µM, FMDV antiviral inconclusive (no result: Marburg entry inh)
CC1CCCCC1NC(=O)CN1C(=O)NC(Cc2ccccc2)(Cc2ccccc2)C1=O (stereo unspecified)	none
CC(C)SCCCOc1ccc(C(C)(C)C)cc1	HCMV antiviral -86 (no result: Vaccinia mCherry)
Cc1cnc(C)c(-c2cc(F)cc3c2OC(CNC(=O)Cc2ccccc2C)C3)n1 (stereo unspecified)	none (no result: Lassa entry inh, HCMV antiviral, Marburg entry inh)
Cc1cc(C)nc(NS(=O)(=O)c2ccc(NC(=O)c3nc(SC(C)C)ncc3Cl)cc2)n1	none
O=C(c1ccncc1)c1ccc(N2CCN(C3CC(=O)N(Cc4ccccc4)C3=O)CC2)cc1 (stereo unspecified)	Lassa entry inh inconclusive, HCMV antiviral -63.5, VACV Venus inh inconclusive, Marburg entry inh inconclusive, FMDV antiviral 15.8µM (no result: Vaccinia mCherry)
CC(=O)c1cccc(NC(=O)C2Cc3c(-c4cccc(C(C)=O)c4)ccnc3O2)c1 (stereo unspecified)	HCMV antiviral inconclusive, FMDV antiviral 22.4µM (no result: Lassa entry inh, Marburg entry inh)
COc1ccc(Nc2cc(C)c3cc(NC(=O)COc4cccc(C)c4)ccc3n2)cc1	Vaccinia mCherry inconclusive, Lassa entry inh inconclusive, VACV Venus inh inconclusive, FMDV antiviral 35µM (no result: Marburg entry inh)
O=C(O)c1ccccc1NC(=O)c1ccccc1Nc1ccccc1	HCMV antiviral -70 (no result: Vaccinia mCherry, Lassa entry inh, VACV Venus inh, Marburg entry inh)

Compound activity (PubChem BioAssay)
